Active and inactive are the calls of the source.
Legend:
[1] = system: PRMT1 (protein arginine N-methyltransferase 1); assay: PRMT1 binders on small-molecule microarrays, primary screen, biochemical, small-molecule microarray, 635 nm fluorescence (AID 1088); conditions: small-molecule microarray binding, higher = more signal;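 also: binding of Prmt1 protein to compounds spotted on small-molecule microarray slides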
[2] = yeast growth modulation, basal conditions, primary screen, YJM789 clinical isolate, OD600, 24 h (AID 1089);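 also: growth of clinical yeast isolate S. cerevisiae YJM 789 seeded 1000 cells per well; test concentration not given here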; conditions: S. cerevisiae YJM789 growth, higher = more signal, called active from +8 up or from −8 down
[3] = fission yeast growth modulation, primary screen, strain 972, OD600, 24 h, no modulator (AID 1090);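 also: basal condition with compound alone and no growth modifier present; test concentration not given here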; conditions: S. pombe 972 growth, higher = more signal, called active from +8 up or from −8 down
[4] = S. cerevisiae growth modulation with rapamycin, primary screen, strain BY4716, OD600, 96 h (AID 1091); conditions: higher = more signal, called active from +8 up or from −8 down; also: test concentration not given here
[5] = target: Torsin-1A-interacting protein 2 (Homo sapiens) (UniProt Q8NFQ8); assay: LULL1 binders on small-molecule microarray, primary screen, cell lysate, human LULL1 lysate, 635/667 nm fluorescence (AID 1092); conditions: hLULL1 lysate binding, 635 nm fluorescence, higher = more signal;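 also: probe is lysate of COS7 cells overexpressing human LULL1; score merges per-feature 667 nm fluorescence with signal-to-noise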
Torsin-1A-interacting protein 2 (Homo sapiens), sequence (Q8NFQ8 whole entry, looked up): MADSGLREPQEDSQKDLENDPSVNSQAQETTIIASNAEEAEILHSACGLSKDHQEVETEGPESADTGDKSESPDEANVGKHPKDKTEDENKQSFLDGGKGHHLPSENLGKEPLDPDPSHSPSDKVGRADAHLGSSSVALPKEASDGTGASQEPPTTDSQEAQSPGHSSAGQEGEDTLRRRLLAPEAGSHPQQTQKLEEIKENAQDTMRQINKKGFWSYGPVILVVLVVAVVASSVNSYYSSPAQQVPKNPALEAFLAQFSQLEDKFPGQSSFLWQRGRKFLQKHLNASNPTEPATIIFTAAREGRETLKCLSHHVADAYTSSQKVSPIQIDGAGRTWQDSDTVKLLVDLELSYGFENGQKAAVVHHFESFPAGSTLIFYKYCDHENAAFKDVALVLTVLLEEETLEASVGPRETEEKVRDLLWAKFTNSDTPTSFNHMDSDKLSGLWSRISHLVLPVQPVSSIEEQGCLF

[6] = E. coli growth modulation, two-sided OD650, primary screen, E. coli filamentation project, strain DRC41, 24 h (AID 1093); conditions: OD650, 24 h, higher = more signal, called active from +8 up or from −8 down;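 also: MC1000 strain lacking acrAB efflux and sulA so SOS filamentation is blocked; test concentration not given here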
[7] = small-molecule microarray binders of probe aLefty2, primary screen, biochemical, biotinylated probe, 635/667 nm fluorescence (AID 1094); conditions: higher = more signal;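 also: score merges spot fluorescence near 667 nm with spot signal-to-noise ratio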
[8] = system: Noggin (protein binding on small-molecule microarray); assay: Noggin binders on small-molecule microarray, primary screen, biochemical, 635/667 nm fluorescence (AID 1095); conditions: 635 nm fluorescence, higher = more signal;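 also: score merges 667 nm feature fluorescence with signal to noise over triplicate slides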
[9] = target: Neurogenic locus notch homolog protein 3 (Homo sapiens) (UniProt Q9UM47); assay: NOTCH3 binders on small-molecule microarray, primary screen, biochemical, 635/667 nm fluorescence (AID 1096); conditions: NOTCH3 binding, 635 nm fluorescence, higher = more signal
Neurogenic locus notch homolog protein 3 (Homo sapiens), sequence (Q9UM47 whole entry, looked up): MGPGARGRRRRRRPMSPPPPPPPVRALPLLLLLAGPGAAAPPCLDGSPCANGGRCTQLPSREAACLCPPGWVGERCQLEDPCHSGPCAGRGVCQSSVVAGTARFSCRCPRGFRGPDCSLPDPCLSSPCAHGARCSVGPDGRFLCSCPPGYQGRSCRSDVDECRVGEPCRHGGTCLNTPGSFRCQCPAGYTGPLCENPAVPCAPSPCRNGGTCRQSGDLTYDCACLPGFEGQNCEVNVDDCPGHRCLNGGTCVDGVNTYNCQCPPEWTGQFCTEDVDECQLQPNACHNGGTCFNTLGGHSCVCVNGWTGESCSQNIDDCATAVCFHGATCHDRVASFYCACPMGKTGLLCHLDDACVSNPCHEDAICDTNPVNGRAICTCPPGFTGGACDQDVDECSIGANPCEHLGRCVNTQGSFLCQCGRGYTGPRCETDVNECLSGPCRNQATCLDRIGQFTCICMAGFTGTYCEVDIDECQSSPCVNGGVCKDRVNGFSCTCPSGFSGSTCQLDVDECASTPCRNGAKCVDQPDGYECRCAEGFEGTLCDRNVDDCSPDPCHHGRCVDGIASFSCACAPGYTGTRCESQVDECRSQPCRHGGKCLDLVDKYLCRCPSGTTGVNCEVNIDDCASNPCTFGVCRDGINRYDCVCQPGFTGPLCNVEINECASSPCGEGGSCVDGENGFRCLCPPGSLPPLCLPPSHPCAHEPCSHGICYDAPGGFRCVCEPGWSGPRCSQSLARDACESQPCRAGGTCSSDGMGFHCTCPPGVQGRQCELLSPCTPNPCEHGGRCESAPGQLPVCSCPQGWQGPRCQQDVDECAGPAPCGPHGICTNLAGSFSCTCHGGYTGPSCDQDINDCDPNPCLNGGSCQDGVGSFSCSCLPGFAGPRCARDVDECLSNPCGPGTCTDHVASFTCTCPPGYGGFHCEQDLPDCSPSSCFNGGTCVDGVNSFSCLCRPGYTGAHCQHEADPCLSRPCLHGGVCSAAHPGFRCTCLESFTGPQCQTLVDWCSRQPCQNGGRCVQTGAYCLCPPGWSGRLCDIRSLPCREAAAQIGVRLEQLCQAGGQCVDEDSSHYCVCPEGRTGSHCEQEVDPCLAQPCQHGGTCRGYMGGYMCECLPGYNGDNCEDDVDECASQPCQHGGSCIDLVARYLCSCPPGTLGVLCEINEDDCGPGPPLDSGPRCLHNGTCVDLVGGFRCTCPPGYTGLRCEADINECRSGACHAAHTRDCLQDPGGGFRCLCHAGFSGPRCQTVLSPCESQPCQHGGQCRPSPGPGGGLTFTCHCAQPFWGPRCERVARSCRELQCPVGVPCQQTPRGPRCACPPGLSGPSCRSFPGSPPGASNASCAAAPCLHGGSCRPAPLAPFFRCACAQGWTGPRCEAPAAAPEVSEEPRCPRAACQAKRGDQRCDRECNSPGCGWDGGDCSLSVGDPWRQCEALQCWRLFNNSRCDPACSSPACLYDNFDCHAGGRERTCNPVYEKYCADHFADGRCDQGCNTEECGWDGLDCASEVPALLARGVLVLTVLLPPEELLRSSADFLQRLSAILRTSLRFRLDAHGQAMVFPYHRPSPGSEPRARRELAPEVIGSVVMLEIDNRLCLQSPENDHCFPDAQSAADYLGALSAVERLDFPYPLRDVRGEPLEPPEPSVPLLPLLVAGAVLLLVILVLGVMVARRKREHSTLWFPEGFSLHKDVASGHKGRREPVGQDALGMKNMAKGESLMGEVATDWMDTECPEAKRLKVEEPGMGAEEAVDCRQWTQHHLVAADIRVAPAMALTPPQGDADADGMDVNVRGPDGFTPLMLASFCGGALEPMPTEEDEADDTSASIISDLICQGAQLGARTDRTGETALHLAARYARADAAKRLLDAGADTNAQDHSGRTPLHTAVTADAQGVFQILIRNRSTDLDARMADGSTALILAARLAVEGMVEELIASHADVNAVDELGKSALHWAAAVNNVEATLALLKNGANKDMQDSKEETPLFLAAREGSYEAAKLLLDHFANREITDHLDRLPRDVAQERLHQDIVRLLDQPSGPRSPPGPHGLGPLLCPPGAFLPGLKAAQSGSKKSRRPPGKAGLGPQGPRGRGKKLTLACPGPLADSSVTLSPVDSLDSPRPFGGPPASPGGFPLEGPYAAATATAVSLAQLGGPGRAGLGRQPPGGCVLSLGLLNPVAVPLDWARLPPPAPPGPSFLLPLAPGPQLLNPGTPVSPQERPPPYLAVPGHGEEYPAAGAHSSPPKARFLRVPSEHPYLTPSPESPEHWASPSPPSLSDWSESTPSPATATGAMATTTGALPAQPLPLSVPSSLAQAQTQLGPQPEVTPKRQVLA

[10] = small-molecule microarray binders of probe aEGFR, primary screen, biochemical, biotinylated probe, 635/667 nm fluorescence (AID 1097); conditions: higher = more signal;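 also: probe is a biotinylated anti-EGFR antibody binding compounds printed on slides; score combines fluorescence near 667 nm and signal to noise of each spot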
[11] = system: Plasmodium falciparum Sir2 (PF13_0152, Sir2A); assay: pfSir2 binders on small-molecule microarrays, primary screen, biochemical, small-molecule microarray, 635 nm fluorescence (AID 1098); conditions: small-molecule microarray binding, fluorescence 635 nm; higher = more signal;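 also: score merges spot fluorescence intensity with its signal-to-noise ratio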
[12] = small-molecule microarray binders of probe aDKK1, primary screen, biochemical, biotinylated probe, 635/667 nm fluorescence (AID 1099); conditions: higher = more signal;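 also: score merges 667nm spot fluorescence with signal to noise across triplicate slides; reference of the scale not given here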
[13] = small-molecule microarray binders of probe aCHRDL2, primary screen, biochemical, biotinylated probe, 635/667 nm fluorescence (AID 1100); conditions: higher = more signal
[14] = splicing luciferase reporter signal modulators, primary screen, spliceosome inhibition project, cell-based, HEK293, splice +/- reporter (AID 1101); conditions: luminescence, 24 h, higher = more signal, called active from +8 up or from −8 down;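 also: HEK293 cells carrying a splicing-competent luciferase reporter gene; test concentration not given here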
[15] = target: Fibroblast growth factor 10 (Homo sapiens) (UniProt O15520); assay: FGF10 binders on small-molecule microarrays, primary screen, biochemical, small-molecule microarray, 635 nm fluorescence (AID 1102); conditions: FGF10 binding, fluorescence 635 nm, higher = more signal
Fibroblast growth factor 10 (Homo sapiens), sequence (O15520 whole entry, looked up): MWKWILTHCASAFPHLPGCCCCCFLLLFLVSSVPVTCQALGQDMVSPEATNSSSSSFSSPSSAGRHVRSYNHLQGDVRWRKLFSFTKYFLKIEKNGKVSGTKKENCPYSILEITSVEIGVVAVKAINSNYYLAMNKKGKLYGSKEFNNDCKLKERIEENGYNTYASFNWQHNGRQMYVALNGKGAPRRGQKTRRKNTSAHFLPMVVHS

[16] = system: glycogen synthase kinase-3 (GSK3A per assay name; protocol says GSK3B); assay: GSK3 binders on small-molecule microarrays, primary screen, biochemical, small-molecule microarray, 635 nm fluorescence, GSK3A (AID 1103); conditions: small-molecule microarray binding, fluorescence 635 nm; higher = more signal; also: the record names both GSK3A and GSK3B
[17] = target: Epidermal growth factor receptor (Homo sapiens) (UniProt P00533); assay: EGFR binders on small-molecule microarrays, primary screen, biochemical, small-molecule microarray, 635 nm fluorescence (AID 1104); conditions: EGFR binding, higher = more signal;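 also: score merges 667 nm emission intensity with spot signal to noise over triplicate slides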
Epidermal growth factor receptor (Homo sapiens), sequence (P00533 whole entry, looked up): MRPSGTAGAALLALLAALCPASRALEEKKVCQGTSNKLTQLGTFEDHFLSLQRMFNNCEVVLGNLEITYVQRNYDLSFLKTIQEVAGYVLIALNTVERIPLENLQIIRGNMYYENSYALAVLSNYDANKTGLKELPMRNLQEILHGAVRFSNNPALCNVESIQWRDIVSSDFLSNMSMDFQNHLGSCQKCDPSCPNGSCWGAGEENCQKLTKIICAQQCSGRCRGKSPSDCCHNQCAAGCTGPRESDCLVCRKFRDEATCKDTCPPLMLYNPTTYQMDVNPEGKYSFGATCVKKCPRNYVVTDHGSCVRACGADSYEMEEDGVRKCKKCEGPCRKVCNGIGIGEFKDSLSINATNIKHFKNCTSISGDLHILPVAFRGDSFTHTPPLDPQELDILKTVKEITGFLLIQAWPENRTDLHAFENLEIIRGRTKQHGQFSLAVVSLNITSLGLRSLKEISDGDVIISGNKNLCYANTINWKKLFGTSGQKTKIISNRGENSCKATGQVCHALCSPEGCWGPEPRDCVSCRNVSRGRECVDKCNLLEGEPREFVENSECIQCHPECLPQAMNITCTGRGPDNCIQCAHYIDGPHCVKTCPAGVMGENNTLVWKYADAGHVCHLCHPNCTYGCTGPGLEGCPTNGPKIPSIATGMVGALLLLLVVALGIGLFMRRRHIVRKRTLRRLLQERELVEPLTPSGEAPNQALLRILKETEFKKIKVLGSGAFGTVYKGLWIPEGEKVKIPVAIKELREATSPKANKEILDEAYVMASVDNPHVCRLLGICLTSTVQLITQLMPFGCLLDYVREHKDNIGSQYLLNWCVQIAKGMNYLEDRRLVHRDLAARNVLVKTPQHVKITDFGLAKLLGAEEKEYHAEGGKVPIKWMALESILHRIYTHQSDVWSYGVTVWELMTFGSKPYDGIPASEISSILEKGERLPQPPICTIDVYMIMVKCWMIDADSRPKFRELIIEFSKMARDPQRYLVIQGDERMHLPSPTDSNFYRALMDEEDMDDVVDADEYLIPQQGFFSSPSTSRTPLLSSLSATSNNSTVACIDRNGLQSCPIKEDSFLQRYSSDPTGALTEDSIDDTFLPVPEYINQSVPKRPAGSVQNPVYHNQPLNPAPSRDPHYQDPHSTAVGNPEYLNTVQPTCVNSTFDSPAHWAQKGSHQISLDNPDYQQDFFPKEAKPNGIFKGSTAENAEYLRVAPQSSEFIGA

[18] = target: Follistatin-related protein 3 (Homo sapiens) (UniProt O95633); assay: FSTL3 binders on small-molecule microarrays, primary screen, biochemical, small-molecule microarray, 635 nm fluorescence (AID 1105); conditions: FSTL3 binding, higher = more signal;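 also: score merges emission near 667 nm and signal to noise per printed spot across three slides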
Follistatin-related protein 3 (Homo sapiens), sequence (O95633 whole entry, looked up): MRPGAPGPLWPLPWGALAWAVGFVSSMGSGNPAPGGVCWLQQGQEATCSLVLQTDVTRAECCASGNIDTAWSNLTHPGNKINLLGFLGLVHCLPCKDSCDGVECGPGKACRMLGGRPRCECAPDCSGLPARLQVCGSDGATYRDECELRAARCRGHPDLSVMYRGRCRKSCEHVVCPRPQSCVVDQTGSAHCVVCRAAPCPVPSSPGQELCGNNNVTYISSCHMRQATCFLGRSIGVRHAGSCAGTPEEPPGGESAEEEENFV

[19] = target: Dickkopf-related protein 1 (Homo sapiens) (UniProt O94907); assay: DKK1 binders on small-molecule microarrays, primary screen, biochemical, small-molecule microarray, 635 nm fluorescence scan (AID 1106); conditions: DKK1 binding, higher = more signal;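 also: score merges emission near 667 nm with signal to noise over three replicate slides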
Dickkopf-related protein 1 (Homo sapiens), sequence (O94907 whole entry, looked up): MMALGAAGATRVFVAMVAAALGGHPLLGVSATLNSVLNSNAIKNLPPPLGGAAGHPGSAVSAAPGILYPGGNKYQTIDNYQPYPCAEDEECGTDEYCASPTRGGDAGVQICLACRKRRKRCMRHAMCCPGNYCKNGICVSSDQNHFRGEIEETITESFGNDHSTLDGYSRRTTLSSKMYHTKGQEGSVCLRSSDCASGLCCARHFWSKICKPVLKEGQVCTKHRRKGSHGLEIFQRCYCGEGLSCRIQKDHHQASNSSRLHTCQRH

[20] = system: Inhibin beta A chain (activin A); assay: INHBA (activin A) binders on microarrays, primary screen, biochemical, small-molecule microarray, 635 nm fluorescence scan (AID 1107); conditions: small-molecule microarray binding, higher = more signal;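 also: mouse activin A protein probed at 4.33 µg/mL on printed slides; score merges bound-protein fluorescence near 667 nm with spot signal-to-noise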

SMILES	composite z-score [1]	z-score [2]	z-score [3]	z-score [4]	composite z-score [5]	z-score [6]	composite z-score [7]	composite z-score [8]	composite z-score [9]	composite z-score [10]	composite z-score [11]	composite z-score [12]	composite z-score [13]	z-score [14]	composite z-score [15]	composite z-score [16]	composite z-score [17]	composite z-score [18]	composite z-score [19]	composite z-score [20]
COC(=O)C[C@H]1O[C@@]2(C[C@@H]1[Si](C)(C)C)C(=O)N(C)c1ccccc12	0.447	-2.53 (inactive)	-2.4 (inactive)	-1.5 (inactive)	1.2	1.62 (inactive)	-0.15	0.297	0.764	0.0747	0.0786	-0.251	-0.52	-0.662 (inactive)	0.955	0.59	0.559	0.612	0.525	-1.08
CN(C)CCCC[C@@H]1NC(=O)[C@@H]2C[C@H](C(=O)NCCCCCCNC(=O)CS)[C@H](c3ccc(O)cc3)N2C1=O	1.33	-0.378 (inactive)	-0.472 (inactive)	0.0236 (inactive)	2.79	-0.744 (inactive)	-0.269	1.13	0.65	0.123	0.73	-0.165	-0.294	1.06 (inactive)	1.34	1.24	0.954	0.997	1.31	0.277
CC(C)N1C(=O)C[C@@](C(=O)NCCN2CCOCC2)(c2ccc([N+](=O)[O-])cc2)[C@H]1c1ccc(CO)cc1	0.266	-1.77 (inactive)	-0.274 (inactive)	-1.76 (inactive)	3.61	0.214 (inactive)	-0.001	0.193	-0.958	-0.228	1.88	-0.477	0.447	-0.286 (inactive)	-0.945	-0.175	-1.12	-0.854	-1.03	0.16
CN1C(=O)[C@@H]2[C@@H](CC(COc3ccccc3)=C3[C@@H](CCc4ccccc4)OB(O)C[C@@H]32)C1=O	0.359	-0.973 (inactive)	-0.793 (inactive)	-0.862 (inactive)	0.384	-0.372 (inactive)	-0.205	0.231	-0.138	-0.15	1.11	-0.003	0.0414	0.341 (inactive)	0.311	-0.557	-0.133	0.128	0.109	0.515
COC(=O)[C@@]1(Cc2ccc(F)cc2)[C@H]2c3cc(C(=O)N(C)C)n(CCc4ccc(O)c(O)c4)c3C[C@H]2CN1C(=O)c1ccccc1	-0.0562	0.278 (inactive)	0.955 (inactive)	0.987 (inactive)	2.56	-0.365 (inactive)	0.534	-0.601	0.498	0.253	0.681	0.52	0.828	0.692 (inactive)	0.842	-0.292	-0.147	-0.439	-0.372	0.239
COC(=O)C(CC#Cc1ccc2c(c1)[C@]1(C(=O)N2)[C@H](c2ccc(OCCO)cc2)N2[C@H](c3ccccc3)[C@H](c3ccccc3)OC(=O)[C@H]2[C@@H]1C(=O)N1CCCCCCC1)C(=O)OC	1.54	1.37 (inactive)	0.736 (inactive)	2.56 (inactive)	3.95	-0.611 (inactive)	1.54	1.84	1.03	1.17	1.8	2.65	1.3	0.191 (inactive)	1.18	1.37	1.64	1.63	2.14	1.64
Cc1ccc(S[C@]2(C(=O)NC(C)C)CC(=O)N(C3CCCCC3)[C@@H]2c2ccc(CO)cc2I)cc1	1.54	-1.15 (inactive)	0.145 (inactive)	2.68 (inactive)	2.84	-0.317 (inactive)	-0.0977	0.7	0.884	0.0203	1.16	0.763	0.547	-0.504 (inactive)	0.612	0.621	-0.242	1.19	0.205	0.0441
O=C1C[C@@](C(=O)NCc2ccccc2)(c2ccc([N+](=O)[O-])cc2)[C@@H](c2ccc(CO)cc2)N1C1CCCCC1	1.57	-1.69 (inactive)	-0.221 (inactive)	1.08 (inactive)	3.09	0.78 (inactive)	-0.206	0.65	0.846	-0.14	1.34	-0.437	0.538	-1.97 (inactive)	0.42	0.97	0.123	0.645	0.0339	0.953
O=C1[C@@H]2[C@@H](CC(COc3ccccc3)=C([C@H](O)CCc3ccccc3)[C@@H]2CO)C(=O)N1Cc1ccccc1	1.08	0.77 (inactive)	0.369 (inactive)	3.2 (inactive)	1.39	0.707 (inactive)	-0.176	0.127	0.453	-0.0828	0.764	-0.0833	-0.264	0.187 (inactive)	0.408	-0.0949	0.256	0.679	0.286	0.343
CC(C)OC(=O)CC(=O)CC(O)c1cccc([N+](=O)[O-])c1 (stereo not given)	1.09	-4.2 (inactive)	-1.84 (inactive)	-2.74 (inactive)	1.64	0.305 (inactive)	-0.186	-0.164	0.83	-0.0215	0.784	0.645	0.851	-2.86 (inactive)	0.366	0.814	-0.113	0.753	-0.229	0.916

Source: PubChem BioAssay
